Assay outcomes deposited in PubChem by several laboratories.
TLR9-MyD88 inh: inhibitors of TLR9-MyD88 association in cells, primary screen, cell-based, CHO, BLA complementation, fluorescence. Toll-like receptor 9 (Homo sapiens) + Myeloid differentiation primary response protein …. inhibition, % at 4.98 µM. CCF4 FRET ratio. 0.21% of 340,000 active. AID 504734, 2011;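 active means inhibition above the mean over all tested compounds plus 3 SD, cut at about 21% in these data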
TLR4 MyD88 comp: inhibitors of TLR4-MyD88 association in cells, primary screen, cell-based, HeLa CL3-4, BLA complementation, FRET ratio. inhibition, % at 8.4 µM. AID 861, 2007. HeLa CL3-4 TLR4/MyD88 BLA complementation. 0.18% of 200,000 active; in the data active means inhibition above about 25%
Myeloid diff 2: induction of myeloid progenitor differentiation, primary screen, cell-based, flow cytometry, MLPCN library | AID 624256, 2012 | ER-HoxA9 myeloid progenitors, lysozyme-GFP differentiation | 1% of 360,000 active | calls only at 10 µM;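 active means normalized GFP-positive differentiation at or above the plate's own cutoff, the solvent-only control mean plus 3 SD; inconclusive means no clear call, values can overlap the other calls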;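 further: cells exposed to compound for four days before flow analysis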
NOD2 RIPK2 PPI: NOD2-RIPK2 binding disruptors in cells, primary screen, fluorescence, CHO cells, BLA complementation; Receptor-interacting serine/threonine-protein kinase 2 (Homo sapiens), O43353; CCF4 ratio; inhibition, % at 4.98 µM; 0.38% of 360,000 active; AID 624267, 2012; in the data active means inhibition above about 21%
Target sequence (O43353 whole entry, looked up): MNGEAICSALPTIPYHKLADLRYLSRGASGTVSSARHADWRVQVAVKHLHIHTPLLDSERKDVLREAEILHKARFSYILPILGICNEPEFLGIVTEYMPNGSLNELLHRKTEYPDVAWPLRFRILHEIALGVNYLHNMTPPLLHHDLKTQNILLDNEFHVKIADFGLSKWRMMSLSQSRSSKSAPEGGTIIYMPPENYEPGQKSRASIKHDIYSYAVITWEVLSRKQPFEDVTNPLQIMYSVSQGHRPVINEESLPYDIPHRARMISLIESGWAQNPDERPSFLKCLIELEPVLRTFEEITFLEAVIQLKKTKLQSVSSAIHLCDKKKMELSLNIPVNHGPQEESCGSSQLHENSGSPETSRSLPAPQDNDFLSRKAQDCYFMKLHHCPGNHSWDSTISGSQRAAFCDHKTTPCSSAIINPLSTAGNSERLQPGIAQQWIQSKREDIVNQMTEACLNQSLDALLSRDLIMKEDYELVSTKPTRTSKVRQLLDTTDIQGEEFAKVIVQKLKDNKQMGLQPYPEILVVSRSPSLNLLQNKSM
A number is an active result; 0 = inactive; ? = inconclusive; - = no result shown; + = active, no number. Hits are enriched below; roughly 1.5% of the tested compounds scored in any of these assays.

SMILES | TLR9-MyD88 inh | TLR4 MyD88 comp | Myeloid diff 2 | NOD2 RIPK2 PPI
COCC(=O)NCCc1ccc(S(N)(=O)=O)cc1 | 0 | 0 | + | 0
Cc1ccc2nc(/C(C#N)=C/c3ccc(O)c(O)c3)[nH]c2c1 | 0 | - | + | 0
Nc1c(C(=O)N2CCCCC2)sc2nc3c(cc12)CCCC3 | 0 | - | 0 | 0
COC(=O)c1ccc(C(=O)N2CCCC(C)(C(=O)NS(=O)(=O)C3CC3)C2)cc1 (stereo not given) | - | - | 0 | 0
O=C(NC(c1ccccc1)c1ccsc1)C1CCN(CCOc2ccc(Cl)cc2Cl)CC1 (stereo not given) | - | - | 0 | 0
O=C1COc2ccc(S(=O)(=O)NCCc3ccccc3)cc2N1 | 0 | - | + | 0
O=C(/C=C/[C@H]1O[C@@H](n2ccc(=O)[nH]c2=O)[C@H](O)[C@@H]1O)NCCN1CCOCC1 | - | - | 0 | 0
CCCCCCn1c(=O)n2n(c1=O)[C@@H]1CN(S(=O)(=O)c3ccc(C)cc3)C[C@]1(O)[C@@H](OC(=O)NCc1ccccc1)C2 | 0 | - | 0 | 0
CCOC(=O)C1=C(C)N=c2s/c(=C/c3ccc(OCC(=O)O)cc3)c(=O)n2C1c1ccc(F)cc1 (stereo not given) | 0 | - | + | 0
Cc1cc(/C=C2/SC(=S)N(c3cccc(Cl)c3)C2=O)c(C)n1-c1cccnc1 | 0 | 0 | + | 0
COC1=CC(=Cc2c(N)n3nc(CC(=O)N4CCCCC4)sc3nc2=O)C=C(OC)C1=O | 0 | - | + | 0
CCCN1CCc2c(sc(NC(=O)c3ccc(S(=O)(=O)N(C)c4ccccc4)cc3)c2C(N)=O)C1 | 0 | - | + | 0
O=c1c(/C=C(\O)c2ccccc2)nc2ccccc2n1-c1ccccc1 | 0 | 0 | + | 0
C[C@@H]1O[C@H](CCc2cccc(Cl)c2)CC2=C1C(=O)OC(C)(C)O2 | - | - | 0 | 0
COc1cc(/C=C(\C#N)c2nc3ccccc3[nH]2)ccc1OC(=O)c1ccco1 | 0 | 0 | 0 | 0
Cc1ccc(NC(=O)/C=C/c2ccc3c(c2)OCO3)nc1 | 0 | 0 | + | 0
Cc1cccc(CN2CCN(C3CN(Cc4ccc([N+](=O)[O-])cc4)S(=O)(=O)C3)CC2)c1 (stereo not given) | - | - | 0 | 0
CC(=O)N(CCc1ccccc1)c1ccc2c(c1)C1CC2CCN1C(=O)OCc1ccccc1 (stereo not given) | 0 | - | 0 | 0
CC(C)c1csc(CN2CCC(C(=O)Nc3cccc(-c4ccco4)c3)CC2)n1 | 0 | - | 0 | 0
COc1ccc(C2NCCc3c2[nH]c2ccccc32)cc1COc1ccc(F)cc1 (stereo not given) | 0 | 0 | + | 0
COc1cccc(OC)c1C(=O)Nc1sc2c(c1C(N)=O)CCN(Cc1ccccc1)C2 | 0 | - | 0 | 0
CC(NC(=O)Nc1ccccc1O)(C(F)(F)F)C(F)(F)F | 0 | 0 | + | 0
C[C@H](NC(=O)[C@@H]1CCCN1C(=O)[C@@H]1CCCN1C(=O)c1cccc2ccccc12)c1ccccc1 | - | - | 0 | 0
CCCN1CCc2c(sc(NC(=O)c3ccc(S(=O)(=O)N4CCN(C(=O)OCC)CC4)cc3)c2C(N)=O)C1 | 0 | - | + | 0
O=S(=O)(c1cccnc1)N1CCCC(Nc2ccc(F)c(F)c2)C1 (stereo not given) | 0 | - | 0 | 0
SMILES | TLR9-MyD88 inh | TLR4 MyD88 comp | Myeloid diff 2 | NOD2 RIPK2 PPI
Cc1cc(C)nc(NC(N)=NC2CCCCC2)n1 | 0 | 0 | + | 0
Nc1c(C(=O)C2CC2)sc2nc(-c3cccs3)cc(C(F)(F)F)c12 | 0 | 0 | + | 0
CCCC(=O)N(c1ccc(OCC)cc1)S(=O)(=O)c1ccc2c3c(cccc13)C(=O)N2C | 0 | - | + | 0
Cc1ccc(NC(=O)CSc2nnc(C)n2CC2CCCO2)cc1 (stereo not given) | 0 | 0 | + | 0
Nc1nc2c(ncn2[C@@H]2O[C@H](CNCc3cnc(N4CCOCC4)s3)[C@@H](O)[C@H]2O)c(=O)[nH]1 | - | - | 0 | 0
COc1ccc(/C=C/C(=O)Nc2ccc(OC)cc2[N+](=O)[O-])cc1 | 0 | 0 | 0 | 0
CCOC(=O)c1ccc(NC(=O)Nc2ccn(C)n2)cc1 | 0 | 0 | + | 0
CNC[C@H]1OCc2ccccc2-c2ccccc2C(=O)N([C@@H](C)CO)C[C@H]1C | 0 | - | 0 | 0
O=C(O)CCN1C(=O)/C(=C/c2ccc(-c3nc4ccccc4s3)o2)SC1=S | 0 | 0 | + | 0
COc1ccc(N)c2c1C(=O)c1ccccc1C2=O | 0 | 0 | 0 | 0
Cc1ccc(/C=C/C(=O)Nc2cccc(S(=O)(=O)N3CCOCC3)c2)o1 | 0 | 0 | + | 0
COc1cc(NC(=O)CCN2CCN(c3ccccc3OC)CC2)cc(OC)c1 | 0 | - | 0 | 0
Cn1c(CO)cnc1S(=O)(=O)Cc1ccc([N+](=O)[O-])cc1 | 0 | 0 | 0 | 0
COc1ccc(Cl)cc1-c1cc(C(=O)Nc2ccc(C)c(NS(C)(=O)=O)c2)[nH]n1 | - | - | 0 | 0
CCCCNC(=O)C1c2ccccc2C(=O)N(c2ccc(OC)cc2)C1c1ccc(OC)cc1 (stereo not given) | 0 | 0 | 0 | 0
CC(=O)CC(c1ccccc1)S(=O)(=O)c1ccc([N+](=O)[O-])cc1 (stereo not given) | 0 | - | + | 0
COCCN1C(=O)/C(=C/c2ccc(N3CCCC3)cc2)SC1=S | 0 | 0 | + | 0
Nc1cc(N)cc(C(=O)c2ccccc2)c1 | - | - | 0 | 0
C=CCN(CC=C)c1nc2ccccc2nc1C(C#N)C(=O)OC(C)C (stereo not given) | 0 | 0 | + | 0
COc1ccc(C(N)c2csc(Nc3nncc4ccccc34)n2)cc1 (stereo not given) | - | - | + | 0
Cc1ccc(-c2nc3cc(C)c(Br)c(C)n3c2Cc2ccsc2)cc1 | - | - | 0 | 0
Cn1c(-c2ccccc2[N+](=O)[O-])[n+](C)c2ccccc21 | 0 | - | + | 0
CCCCn1nnnc1C(c1ccccc1)N1CCN(c2ncc(C(F)(F)F)cc2Cl)CC1 (stereo not given) | - | - | 0 | 0
COC(=O)CSc1cc([N+](=O)[O-])ccc1NC(=O)OC | 0 | 0 | + | 0
COC(=O)c1cc(-c2ccc(C)o2)nc2ccccc12 | 0 | 0 | 0 | 0
CCCNC(=O)C1(C)CCN(C(=O)c2cccnc2Oc2ccccc2)C1 (stereo not given) | - | - | 0 | 0
COc1cc(/C=C2/SC(=S)N(Cc3ccccc3)C2=O)ccc1O | 0 | - | + | 0
O=C(COc1cccnc1[N+](=O)[O-])N1N=C(c2ccc(Cl)cc2)CC1c1ccco1 (stereo not given) | 0 | 0 | + | 0
CCOc1ccc(C(c2c(NC(=O)c3ccccc3)sc(C)c2C)N2CCN(C)CC2)cc1 (stereo not given) | 0 | 0 | 0 | 0
COc1ccccc1-c1nnc(SCC(=O)Nc2ccc(Cl)cc2Cl)o1 | 0 | 0 | 0 | 0
